“And” between values parts separate entries of the source, which are not always exact repeats. Equal entries are not always repeated. The whole screen tested about 73,000 compounds, of which about 2,500 (3.4%) were called active. A call without a number means that no potency is given here. Roughly 7% stayed inconclusive and do not appear here. This is one part of a sample in which actives are shown more often than they occur. Calls follow the shape of the dose curve; as a rule, active = well fitted inhibition curve with a large enough effect; inconclusive = small, poorly fitted or top-dose-only effect; inactive = no such curve, though single readings can be large or run the other way. The source holds several records for some structures; these can differ, active in one and inactive in another.
biological target: 3-hydroxyacyl-CoA dehydrogenase type-2 (Homo sapiens) (UniProt Q99714); assay: qHTS Assay for Inhibitors of HADH2 (Hydroxyacyl-Coenzyme A Dehydrogenase, Type II); settings: recombinant HADH2, NADH fluorescence, beta-hydroxybutyryl-CoA; series mostly up to 57.1 µM; also: nearly all actives have a fitted effect of over 60% in size
Method in brief: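 Activity measured as NADH fluorescence gain (360/450 nm), taken as the change between first and last reads of a 4-min kinetic run. Conditions: pH 9.0 Tris buffer, 20 nM E. coli-expressed His-tagged enzyme, 1 mM NAD+, 90 uM beta-hydroxybutyryl-CoA; 15-min compound preincubation.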
Potency is read from the fitted curve at half-maximal effect.

Sequence of 3-hydroxyacyl-CoA dehydrogenase type-2 (Homo sapiens) (Q99714 whole entry, looked up): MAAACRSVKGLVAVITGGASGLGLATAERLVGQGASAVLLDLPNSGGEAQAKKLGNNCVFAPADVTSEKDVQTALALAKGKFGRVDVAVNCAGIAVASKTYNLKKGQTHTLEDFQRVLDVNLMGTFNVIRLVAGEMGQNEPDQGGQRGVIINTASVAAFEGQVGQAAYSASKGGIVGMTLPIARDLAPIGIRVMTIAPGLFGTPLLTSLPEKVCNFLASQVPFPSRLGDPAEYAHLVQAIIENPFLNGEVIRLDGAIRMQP
Sequence of 3-hydroxyacyl-CoA dehydrogenase type-2 (Homo sapiens) (Q99714 whole entry, looked up): as above

| Compound | Potency | activity change, negative = inhibition |
| --- | --- | --- |
| Cc1cnc(CNc2ncncc2-c2ccccc2Cl)cn1 | inactive | – |
| O=C(c1ccco1)N1CCC2(CC1)CCN(c1ncccn1)CC2 | inactive | – |
| CS(=O)(=O)N1CCN(C(=O)c2cc3ccccc3oc2=O)CC1 | inactive | – |
| COC(=O)c1cnn2c(C(F)(F)F)cc(-c3ccco3)nc12 | 31.6 µM (active) | – |
| CCCCC(=O)Nc1ccc2c(c1)OCCO2 | inactive | – |
| CO[C@H]1COC(=O)CCC[C@@H](C)[C@H](OC)COC(=O)[C@@H](C)NC(=O)C/C=C\[C@@H]1C | – | 7.05% [at 11.4 µM] (inactive) |
| COc1ccc(N2CCN(C(=O)CSc3ncnc4c3cnn4-c3ccc(OC)cc3)CC2)cc1 | inactive | – |
| CCC1=C/C(=C\c2ccc3c(c2)OCO3)C(=O)S1 | 31.6 µM (active) | – |
| CC(C)CSC[C@@H]1O[C@H](n2cnc3c(N)nccc32)[C@H](O)[C@@H]1O | – | 7.39% [at 11.4 µM] (inactive) |
| COc1ccc(Oc2ncc3nc(-c4ccc(F)cc4)c(=O)n(C)c3n2)cc1 | inactive | – |
| CC(C)N(CCNC(=O)c1ccc(-n2c(=O)c(=O)[nH]c3ccccc32)cc1)C(C)C | inactive | – |
| COCCNc1cc(-c2c(C)noc2C)ncn1 | inactive | – |
| CC(=O)Oc1cccc(N2C(=O)C3CC=C(Cl)CC3C2=O)c1 (stereo unspecified) | inactive | – |
| Cc1ccc(S(=O)(=O)NCc2nc3ccccc3c(=O)n2N)cc1 | inactive | – |
| COc1ccccc1N1CCN(CCN2C(=O)c3ccccc3C(C)(C)C2=O)CC1 | inactive | – |
| COc1ccc(-n2ncc3c(N4CCc5ccccc54)ncnc32)cc1 | 31.6 µM (active) | – |
| COc1ccc(-n2c(C)nc3c(cnn3-c3ccccc3)c2=O)cc1 | inactive | – |
| COC(=O)C(C(=O)OC)[C@@H]1CCCC(=O)C1 | – | 12% [at 11.4 µM] (inactive) |
| COc1ccc(C(=O)Nc2nncs2)c(OC)c1 | inactive | – |
| Nc1ccc(-c2nnc(-c3ccc(-c4ccccc4)cc3)o2)cc1 | 31.6 µM (active) | – |
| CC(=O)OCC1OC(C#CCCCc2ccccc2)C=CC1OC(C)=O (stereo unspecified) | – | -21.4% [at 11.4 µM] (inactive) and -18.3% [at 11.4 µM] (inactive) |
| CN(C)C(=O)/N=N\C(=O)N(C)C | 0.631 µM (active) | – |
| COC(=O)[C@@]1(Cc2ccccc2)[C@H]2c3cc(C(=O)N4CCCC4)n(Cc4ccc(C)o4)c3C[C@H]2CN1C(=O)c1ccccc1 | inactive | – |
| COc1cccc(C(=O)c2cc3ccc(O)cc3oc2=O)c1 | inactive | – |
| CC(C)[C@H](CO)Nc1nc(Nc2cc(N)cc(Cl)c2)c2ncn(C(C)C)c2n1 | inactive | – |
| O=C(Oc1ccc2c(c1)CN(Cc1ccccc1)CO2)c1ccccc1 | – | -11.9% [at 11.4 µM] (inactive) |

| Compound | Potency | activity change, negative = inhibition |
| --- | --- | --- |
| C[C@@H]1C[C@H]2[C@@H]3C[C@H](F)C4=CC(=O)C=C[C@@]4(C)[C@]3(F)[C@H](O)C[C@]2(C)[C@@]1(O)C(=O)CO | inactive | – |
| O=C(Nc1nncs1)c1ccccc1NS(=O)(=O)c1cccs1 | 31.6 µM (active) | – |
| Cc1nc2cnc(N3CCNCC3)nc2n(Cc2ccc(F)cc2)c1=O | inactive | – |
| CO[C@H]1COC(=O)C/C=C\[C@H](C)COC(=O)[C@@H](OCc2ccccc2)/C=C\[C@@H]1C | – | 8.32% [at 11.4 µM] (inactive) |
| COCCn1nnnc1C(c1cc2ccc(OC)cc2[nH]c1=O)N1CCc2ccccc2C1 (stereo unspecified) | inactive | – |
| COC(=O)c1ccccc1NC(=O)c1ccccc1NS(C)(=O)=O | inactive | – |
| O=C(c1ccccc1)N1CCN(C(=O)N2CCCCC2)CC1 | inactive | – |
| CCOc1c(OC)cc(C2C(C#N)=C(N)Oc3n[nH]c(-c4ccncc4)c32)cc1OC (stereo unspecified) | 10 µM (active) | – |
| CC(=O)Oc1cccc(N2C(=O)CC(Nc3ccc(N4CCOCC4)cc3)C2=O)c1 (stereo unspecified) | 15.8 µM (active) | – |
| COC(=O)[C@@H]1[C@H]2C[C@H]3c4[nH]c5cc(OC)ccc5c4CCN3C[C@@H]2C[C@@H](OC(=O)c2cc(OC)c(OC)c(OC)c2)[C@@H]1OC | inactive | – |
| CCCCn1c(SCC(=O)NCC2CCCO2)nc2ccc(N3CCOCC3)cc2c1=O (stereo unspecified) | 10 µM (active) | – |
| CCOC(=O)c1cc2n(c1N)-c1ccccc1C2=O | inactive | – |
| O=c1nc2s/c(=C\c3ccco3)c(=O)n2nc1Cc1ccccc1 | 7.94 µM (active) | – |
| O=C(NCc1ccccn1)c1c(O)c2c([nH]c1=O)CCCC2 | inactive | – |
| COC(=O)[C@@]1(Cc2ccccc2)[C@H]2c3cc(C(=O)N(C)C)n(CCSCCO)c3C[C@H]2CN1C(=O)c1ccccc1 | inactive | – |
| COc1ccc(OC)c(C(=O)CSc2nnc(-c3cccs3)o2)c1 | 25.1 µM (active) | – |
| Cc1cccc(-n2ncc3c(N4CCc5ccccc54)ncnc32)c1 | 3.16 µM (active) | – |
| O=C(O)CC(C(=O)O)C(CC(=O)O)C(=O)O (stereo unspecified) | inactive | – |
| CCN(CC)c1ccc2oc(=O)c(C)nc2c1 | 3.98 µM (active) | – |
| COc1c(C)c2c(c(O)c1C/C=C(\C)CCC(=O)O)C(=O)OC2 | inactive | – |
| CCn1c(SCC(=O)NCC2CCCO2)nc2cc(S(=O)(=O)N3CCCCC3)ccc21 (stereo unspecified) | inactive | – |
| Cc1cc(C(F)(F)F)nn1-c1nc(-c2ccco2)cc(C(F)(F)F)n1 | inactive | – |
| Cc1ccccc1N1CCN(S(=O)(=O)C[C@@]23CC[C@H](C[C@H]2NC(=O)[C@@H](N)CCS(C)(=O)=O)C3(C)C)CC1 | inactive | – |
| O=C(c1cc(C(F)(F)F)cc(C(F)(F)F)c1)N1CCC2(CC1)CN(c1ccncc1)C2 | inactive | – |
| NS(=O)(=O)c1ccc(CCNC(=O)Nc2ccc(Cl)cc2)cc1 | – | 16% [at 11.4 µM] (inactive) |
| CC(C)C[C@@H](CC(=O)N[C@@H](CCC(=O)O)CC(=O)O)NC(=O)[C@@H]1CCCC[C@H]1NC(=O)C[C@@H](NC(=O)C[C@H](Cc1c[nH]c2ccccc12)NC(=O)[C@@H]1CCCC[C@H]1N)C(C)C | inactive | – |

| Compound | Potency | activity change, negative = inhibition |
| --- | --- | --- |
| O=c1c(-c2ccccc2)coc2c(CN3CCOCC3)c(O)ccc12 | inactive | – |
| CN1CCCc2cc(C#N)c(=O)[nH]c21 | 3.16 µM (active) | – |
| O=C(CCOc1ccccc1)NCc1ccccc1 | inactive | – |
| Cc1ccc2oc(=O)ccc2c1 | inactive | – |
| NC(=O)CSC1=Nc2ccccc2C2=NC(CCC(=O)NCc3ccc(F)cc3)C(=O)N12 (stereo unspecified) | 31.6 µM (active) | – |
| O=c1c2cc3c(=O)n(CC4CCCO4)c(=O)c3cc2c(=O)n1CC1CCCO1 (stereo unspecified) | inactive | – |
| Cc1cc2nc3c(=O)[nH]c(=O)nc-3n(C[C@H](O)[C@H](O)[C@H](O)CO)c2cc1C | inactive | – |
| CCCn1c(-c2ccc(F)cc2)nc2c(NC3CCN(Cc4ccccc4)C3)nc(C)nc21 (stereo unspecified) | inactive | – |
| Cc1ccc(-n2ncc3c(N4CCN(c5ccc(F)cc5)CC4)ncnc32)c(C)c1 | inactive | – |
| COc1ccc(N2CCN(C3CC(=O)N(c4ccc5c(c4)OCCO5)C3=O)CC2)cc1 (stereo unspecified) | inactive | – |
| O=C(CSC1=Nc2ccccc2C2=NC(c3ccccc3)C(=O)N12)NCC1CCCO1 (stereo unspecified) | 31.6 µM (active) | – |
| CCCc1nc2ccccc2c(=O)n1/N=C/c1ccc(O)c(O)c1 | inactive | – |
| N=C(CC(=O)Nc1ccccn1)c1ccccc1 | – | 6.89% [at 11.4 µM] (inactive) |
| CC(C)NC[C@H](O)c1ccc2ccccc2c1 | inactive | – |
| O=C(NCc1ccccc1)[C@H]1C[C@@H]1[C@H](NP(=O)(c1ccccc1)c1ccccc1)c1ccccc1 | inactive | – |
| O=C(Nc1cc(N2CCOCC2)ncn1)NC1(C(F)(F)F)Oc2ccc(Cl)cc2O1 (stereo unspecified) | 3.16 µM (active) | – |
| Cc1cccc(-n2c(N)cc(=O)nc2SC(C)C(=O)NC2CCCCC2)c1 (stereo unspecified) | inactive | – |
| Cn1c(C(=O)N2CCC(C(N)=O)CC2)cc2c(=O)n(C)c3ccccc3c21 | inactive | – |
| c1cnn(-c2cc(N3CCOCC3)ncn2)c1 | inactive | – |
| Cc1nc2nc(COc3ccccc3)[nH]n2c(=O)c1Cc1ccccc1 | inactive | – |
| COc1ccc(-c2cc3ccc(OCc4nn[nH]n4)cc3oc2=O)cc1 | 3.16 µM (active) | – |
| Cc1ccc(-c2nn(CC(C)(C)C)c3ncnc(N)c23)cc1 | inactive | – |
| CN1CCN(c2ncc3nc(-c4ccc(Cl)cc4)c(=O)n(-c4ccccc4)c3n2)CC1 | inactive | – |
| Cn1c(-c2ccco2)nc2cc3ccccc3cc21 | 31.6 µM (active) | – |
| C/C=C/C=C/C(=O)O | inactive | – |
| Cn1c(=O)c2c(nc(CN3CCOCC3)n2Cc2ccccc2)n(C)c1=O | inactive | – |

| Compound | Potency | activity change, negative = inhibition |
| --- | --- | --- |
| COCCn1c(=O)c(C)nc2cnc(N(C)C)nc21 | inactive | – |
| CN1CCN(CC(=O)C23CC4CC(CC(C4)C2)C3)CC1 | inactive | – |
| O=C(CNCCO)NC12CC3CC(CC(C3)C1)C2 | inactive | – |
| CC1CCCCN1CCCNC(=O)c1ccc(-n2c(=O)c(=O)[nH]c3ccccc32)cc1 (stereo unspecified) | inactive | – |
| N#Cc1ccccc1-n1c(N)c(C(=O)N2CCCC2)sc1=S | 2.51 µM (active) | – |
| Cc1ccc(-n2ncc3c2ncn2nc(-c4ccco4)nc32)c(C)c1 | inactive | – |
| CC1=C(C(=O)OCc2ccccc2)C(c2ccc(C(F)(F)F)cc2)NC(=O)N1CCCCCC(=O)O (stereo unspecified) | inactive | – |
| O=C(NCc1ccco1)c1nc2ncccn2n1 | inactive | – |
| O=C(O)C1=CCCN(CCON=C(c2ccccc2)c2ccccc2)C1 | inactive | – |
| CCOc1ccccc1C1C(C(=O)OC)=CN(C)C=C1C(=O)OC | 31.6 µM (active) | – |
| c1ccc2nc(C3=NCCN3)cnc2c1 | inactive | – |
| C#CCC(C(=O)OC)(C(=O)OC)C(C[N+](=O)[O-])c1ccccc1 (stereo unspecified) | – | 1.44% [at 11.4 µM] (inactive) |
| Cc1nnc(SCc2ccc(C(=O)c3ccc(Cl)cc3)o2)n1-c1ccccc1 | inactive | – |
| COC(=O)N1CCC[C@@]2(CCN(C(=O)NC(C)C)C2)C1 | inactive | – |
| CO[C@H]1COC(=O)[C@H](Cc2ccccc2)NC(=O)C/C=C\[C@@H](C)[C@H](OC)COC(=O)C/C=C\[C@@H]1C | – | 2.71% [at 11.4 µM] (inactive) |
| CCCn1c(-c2ccc(F)cc2)nc2c(NCC3CCCN3CC)nc(C)nc21 (stereo unspecified) | inactive | – |
| COc1cccc(-c2nn(C)c3sc(C(=O)N4CCN(c5ccccc5)CC4)cc23)c1 | inactive | – |
| C=C(C)C1CC=C(C)C(O)C1 (stereo unspecified) | inactive | – |
| CC(N)=NCc1cccc(CN)c1 | inactive | – |
| COc1ccc(N)c(OC)c1 | inactive | – |
| C[C@@H]1CC[C@H]2[C@H](C)[C@H]3[C@H](C[C@H]4[C@@H]5CC=C6C[C@@H](O)CC[C@@]6(C)[C@@H]5C[C@@H](O)[C@]34C)N2C1 | – | -8.91% [at 11.4 µM] (inactive) |
| CC(=O)/C(=N\N=C(N)N)c1ccccc1 | – | 5.03% [at 11.4 µM] (inactive) |
| N#C/C(=C\c1ccc(O)c(O)c1)C(=O)NCc1ccccc1 | inactive and 15.8 µM (active) | – |
